gsp antagonist = antagonists of gsp mutant (McCune-Albright syndrome); gsp-mutant cells, cAMP HTRF, 30 min; Potency, µM (highest dose often 76.9 µM), for inactives: at the highest dose activity change, negative = inhibition, hits mostly inhibitors; 0.4% of 340,000 active; calls by dose curve; cell line not stated here;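 note: intracellular cAMP measured with PDE inhibitor Ro 20-1724 present during compound exposure; potency is the fitted concentration of half-maximal effect; % is set by controls: 0 for no effect and ±100 for the full control effect; nearly all actives have a fitted effect of over 65% in size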
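HTRF cAMP measurement after 30 min RT detection following 30 min, 37C compound treatment alongside […] (added as 300 uM solution) in G418-selected cells seeded at 2000/well and grown 16–24 h.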
KCNH2 3.1 block = KCNH2 3.1 (human) potassium channel inhibition; U2OS KCNH2 3.1, thallium flux FluxOr; stronger effect = lower value; activity change, % (tested at about 1.8 µM); 0.95% of 340,000 active; AID 720553;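 active = maximum activity change below -70%; inconclusive = maximum activity change from -70% to -50%; inactive = maximum activity change above -50%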;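 note: thallium influx rate constant from kinetic fluorescence after stimulation buffer; % is set by controls: 0 for no effect and ±100 for the full control effect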
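Channel expression came from 3.1 mutant virus (1.77 x 10^8 /mL) applied to suspended U2OS cells for 4 h. Flux was tracked with FluxOr dye plus Red40 quencher, and kinetic rate constants normalized to controls.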
Akt phos inh = inhibitors of Akt phosphorylation | Neuro2A IGF-stimulated pAkt S473 HTRF, 20 min; stronger effect = lower value | activity change, % for hits at 50 µM | 0.32% of 360,000 active | AID 651550; in the data active = activity change below about -80%; inconclusive = mostly about -51% to -80%; note: % is set by controls: 0 for no effect and ±100 for the full control effect
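Neuro2A cells in DMEM with 0.5% FBS, overnight at 37 deg C, given compound at single 50 µM final, then IGF (6 nM final) for 20 min at 37 deg C. Lysed; phospho-Akt Ser473 by HTRF after 24 h, 665/615 ratio.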
hERG WT inh = blocks the wildtype human KCNH2 potassium channel; U2OS, BacMam KCNH2, thallium flux FluxOr; stronger effect = lower value; activity change, % at 1.84 µM; 0.37% of 340,000 active;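 active = maximum activity change below -70%; inconclusive = maximum activity change between -70% and -50%; inactive = maximum activity change above -50%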; note: % is set by controls: 0 for no effect and ±100 for the full control effect
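U2OS cells were transduced with wild-type KCNH2 virus (2.03 x 10^8 / mL) for 4 h at room temperature, then cultured overnight at 37 C. Thallium flux was read with FluxOr dye. Rate constants were normalized to DMSO controls.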
gsp ag = gsp mutant agonism | gsp mutant cells, cAMP HTRF, 30 min | Potency, µM (titrated, usually from 76.9 µM), for inactives: at the top dose activation (cAMP increase), actives largely listed as activators | 0.13% of 340,000 active | AID 624287; active = well fitted activation curve with a large enough effect; inconclusive = small, poorly fitted or top-dose-only effect, or another doubt; inactive = no such curve, though single readings can be large or run the other way; cell line not stated here;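 note: phosphodiesterase inhibitor Ro 20-1724 added with compounds to block cAMP breakdown; potency is the fitted concentration of half-maximal effect; nearly all actives have a fitted effect of over 60% in size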
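Cells stably selected in G418 were plated at 2000/well, grown 16-24 hr, then given compounds in DMSO with the PDE inhibitor […] (300 uM solution added) for 30 min at 37C; cAMP was read by HTRF.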
GRP78 ERSR act = induces the endoplasmic reticulum stress response in human glioma cells | 0.02% of 420,000 active | U87-MG GRP78 promoter luciferase reporter, 16 h | Potency, µM, without a hit: top-dose activation, actives largely listed as activators | AID 602332; active = well fitted activation curve with a large enough effect; inconclusive = small, poorly fitted or top-dose-only effect; inactive = no such curve, though single readings can be large or run the other way; note: potency is the fitted concentration of half-maximal effect; series mostly up to about 76 µM; % of control where 0% means no effect; nearly all actives have a fitted effect of over 35% in size
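Stably transfected U87-MG human glioma cells carrying a GRP78-based luminescent sensor were seeded at 1000 cells/well, pin-dosed with compounds and incubated 16 h. Luciferase reagent was then added, and end-point luminescence was read after 10 min at room temperature.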
* hit, by the source's call; i = inactive; ? = inconclusive; nt = no result shown; [ ] = remark or other dose. Most compounds without a hit are left out; they make up all but 1.6% or so of the library.

SMILES | gsp antagonist | KCNH2 3.1 block | Akt phos inh | hERG WT inh | gsp ag | GRP78 ERSR act
CCN(Cc1ccncc1)Cc1ccc2c(c1)CN(C(=O)c1ccc(C)cc1)CCO2 | nt | nt | nt | nt | nt | -4%
COC(=O)[C@@]12CCCCN1[C@H](c1ccc(-c3cccc(Cl)c3)c(OC)c1)[C@@H]1C(=O)N(C)C(=O)[C@@H]12 | -19% | -12 | i | 4 | 20% | -4%
OCC1(CCc2ccccc2)CCN(Cc2cc(F)ccc2-n2cccn2)CC1 | 1% | -99* | i | -28 | 0% | -1%
Cc1cccc(CNC(=O)c2cnn(-c3nccc(-c4cccs4)n3)c2C(C)C)n1 | nt | nt | nt | nt | nt | -3%
Cc1ccc(-n2c(-c3ccco3)nc3c(cnn3-c3ccccc3Cl)c2=O)cc1 | nt | nt | nt | nt | nt | 1%
CC(C)c1ccc(CNc2ccc(N3CCOCC3)cc2)cc1 | -17% | -175* | i | -131* | 17% | -2%
CCOC(=O)c1c(N2CCN(c3ccccc3)CC2)cc(C)nc1C | -6% | -97* | i | -48 | -28% | -4%
COC(=O)CN1CCC(=O)c2ccccc2S1(=O)=O | nt | nt | nt | nt | nt | -1%
CC(/C=N/NC(=O)c1ccc(Cn2cc([N+](=O)[O-])cn2)o1)=C\c1ccccc1 | 2% | -79* | i | -1 | -1% | 12%
CCC(=O)Nc1c(-c2ccccc2Cl)c(=O)c2ccccc2n1CC | 8% | -3 | i | nt | 16µM* | -3%
O=S(=O)(Nc1ccc(N=Nc2ccc(O)c3ccccc23)cc1)c1ccccc1 | ? | nt | i | -13 | 13% | -5%
CNC(=S)N(CCc1c(C)[nH]c2ccccc12)Cc1cccnc1 | -3% | -191* | i | -133* | -48% | -4%
O=C1CC(C(=O)N2CCCC(c3nc(-c4ccncc4)ncc3-c3ccccc3)C2)C2(CCCCC2)O1 (stereo not given) | nt | nt | nt | nt | nt | 3%
CCC(C)N(C(=O)COc1ccccc1C(=O)NCc1ccccc1)C1CCS(=O)(=O)C1 (stereo not given) | -5% | 1 | i | -5 | -20% | -2%
CN1c2ccccc2C(O)=C(C(=S)Nc2ccc(Cl)cc2)S1(=O)=O | 28µM* | -18 | i | -8 | 3% | ?
CC1CC(C)(C)NCc2ccccc21 (stereo not given) | 4% | -89* | i | 14 | 14% | -4%
CCOc1cc(C(=O)NCCc2ccc(S(N)(=O)=O)cc2)cc(OCC)c1OCC | 9% | -90* | i | -1 | -49% | 2%
O=C1C=CC(=O)N1CCCCCCCCCCN1C(=O)C=CC1=O | 35µM* | -39 | i | 1 | 9% | -11%
CC(=O)C[C@H]1[C@H](O[C@H]2[C@H](OC(C)C(=O)N[C@@H](C)C(=O)N[C@H](CCC(=O)N[C@@H](CCCCN)C(=O)N[C@H](C)C(=O)O)C(N)=O)[C@@H](NC(=O)O)C(O)O[C@@H]2CO)O[C@H](CO)[C@@H](O)[C@@H]1O (stereo not given in full) | nt | nt | nt | nt | nt | -3%
CCCCNC(=O)c1sc2ncnc(NCC3CCCO3)c2c1C (stereo not given) | nt | nt | nt | nt | nt | -4%
CCc1ccc(NC(=O)c2ccc(-n3cncn3)c([N+](=O)[O-])c2)cc1 | 50µM* | -4 | i | 6 | 9% | -1%
COc1ccc2[nH]c3c(N4CCc5ccccc5C4)ncnc3c2c1 | -13% | -3 | i | -1 | -1%[15.4 µM] | -12%
Cn1c(=O)c(=O)n(C)c2cc(S(=O)(=O)N3CCC(Cc4ccccc4)CC3)ccc21 | -2% | -10 | i | 1 | 4% | -5%
O=C(NCCCN1CCOCC1)c1ccccc1N1C(=O)[C@@H]2Cc3c([nH]c4ccccc34)C(c3cccc(Cl)c3)N2C1=O (stereo not given in full) | -13% | -77* | i | ? | nt | -3%
CCc1ccc2nc(NC(=O)Cn3cnc4ccccc4c3=O)sc2c1 | 7% | -4 | i | 1 | ? | 5%
C[C@H]1CN([C@@H](C)CO)C(=O)c2cc(Br)cnc2O[C@H]1CN(C)C(=O)c1cnccn1 | nt | -2 | i | -7 | 11µM* | -4%
CCOC(=O)c1cn(-c2ccccc2)nc1-c1ccncc1 | -1% | 7 | -118%* | -6 | -4% | -1%
COc1ccc(NC(=O)N(C)C[C@H]2OCCCC[C@@H](C)Oc3ccc(N(C)C)cc3C(=O)N([C@H](C)CO)C[C@@H]2C)cc1 | nt | -12 | i | -10 | 5% | -5%
Cc1ccc2c(c1)N(C(=O)CCC(=O)NCCN1CCOCC1)CCO2 | 10% | 23 | i | -3 | ? | -2%

Bioassay records deposited in PubChem BioAssay by National Center for Advancing Translational Sciences (NCATS).
